Screening results (PubChem BioAssay)
mHTT-CaM PPI inh = mutant huntingtin-calmodulin interaction inhibitors – biochemical, AlphaScreen, primary screen; inhibition, % at 15 µM; AID 1671202, 2021; AlphaScreen His-mHTT/GST-CaM binding, luminescence; 190,000 compounds, 3.6% hits;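 further: 0% = both proteins with DMSO and 100% = one protein alone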
Pf apPOL inh = Pf-apPOL inhibitors, biochemical, fluorescence; AID 1794808, 2022; 210,000 compounds, 0.25% hits; Plasmodium falciparum apicoplast DNA polymerase (apPOL); inhibition, % at 10 µM; Recombinant Pf-apPOL, molecular beacon fluorescence, 1.5 h
Numbers without * were called inactive; x = not tested or not shown; ! = repeats disagree. Rows were chosen to be rich in hits. Some 3.6% of all compounds tested hit in one or more screens of this group. No stated cut-off is given here; in the data, active means inhibition above about 50%; inactive means the rest.

SMILES | mHTT-CaM PPI inh | Pf apPOL inh
CCNc1nc(NC(C)C)nc(OCCNS(=O)(=O)c2cc(C)ccc2C)n1 | 0.0 | -3.7
Nc1ccc2nc(-c3ccc(Oc4ccc(-c5nc6ccc(N)cc6[nH]5)cc4)cc3)[nH]c2c1 | 65.0* | 0.2
COc1ccc(C(=O)c2ccc(N3CCN(C)CC3)c([N+](=O)[O-])c2)cc1 | 17.4 | -9.5
COc1ccc2c(c1)N1CCN(Cc3ccc(F)cc3)CC1C(C(=O)NC1CC1)C2 (centres undefined) | 93.2* | -3.6
CCC(=O)NC(c1ccc(N(C)C)cc1)c1ccc2cccnc2c1O (centres undefined) | 99.5* | 2.7
Cc1ccc(NC(=O)Cc2nc(-c3ccccc3)n[nH]2)cc1F | -3.5 | -5.9
CCn1c(-c2ccccc2)c(C)sc1=Nc1cccc([N+](=O)[O-])c1 | 57.0* | 2.9
CCOc1ccc(C2=NC3(CCN(CC)CC3)NC(c3cccc(OC)c3O)C2)cc1 (centres undefined) | 10.3 | 0.4
CCOc1ccc(C(O)c2nccn2C)cc1 (centres undefined) | -1.8 | 1.1
CCC(C)NC(=O)CSc1nc2ccsc2c(=O)n1-c1ccc(Br)cc1 (centres undefined) | 3.0 | -3.2
COc1ccc(C2C(C#N)=C(N)Oc3cccc(O)c32)cc1 (centres undefined) | 7.6 | -5.1
CCCCNC(=O)C1CCN(Cc2cn(C)c3ccc(Cl)cc23)CC1 | -6.1 | -0.3
CC(=O)N1c2ccccc2NC2=C(C(=O)CC(c3ccc(Cl)c(Cl)c3)C2)C1c1cccnc1 (centres undefined) | 83.0* | -7.1
CCN(CCC#N)c1ccc(N=Nc2ccc([N+](=O)[O-])cc2)cc1 | 53.0* | -0.5
COc1ccc(S(=O)(=O)N2CCN(c3cccc(Cl)c3)CC2)cc1 | -8.3 | -16.5
Cc1cccnc1NC(=O)c1c(O)c2cccc3c2n(c1=O)CCC3 | 10.0 | -2.2
COc1cc(OC)c2c(c1C(CCN1CCCC(C)C1)c1ccc(N(C)C)cc1)OC(=O)CC2c1ccc(N(C)C)cc1 (centres undefined) | 100.3* | -4.3
CCc1onc(C)c1C1CCCN1Cc1cccc(OC)c1OC (centres undefined) | -14.3 | -1.0
CC(C)(C)n1nc2c(c1NC(=O)c1cccc(Cl)c1)CSC2 | 39.0 | -6.8
Cc1nc(C2CCN(Cc3cccs3)CC2)n[nH]1 | -10.0 | -3.5
COc1ccc(C2(C(=O)O)CCOCC2)cc1 | 1.9 | 2.0
COc1cc(/C=C2\C(=O)NC(=O)N(c3ccc(C)cc3)C2=O)cc(Cl)c1O | 4.0 | 1.4
C(=NN=Cc1cccnc1)c1cccnc1 | x | 0.6
CC[C@@H]1C(c2cccc(C)c2)=NN(c2ccccc2)[C@H]1C(=O)N1CCOC1=O | -21.6 | -3.8
O=C1CCCC2=C1C(c1cc([N+](=O)[O-])ccc1O)C1=C(N2)c2ccccc2C1=O (centres undefined) | 56.0* | 3.8
SMILES | mHTT-CaM PPI inh | Pf apPOL inh
O=C(c1cn(-c2ccc(F)cc2F)c(=O)c2ccccc12)N1CCC(Cc2ccccc2)CC1 | 61.0* | -4.2
CCOc1ccccc1CN1CCc2nc(Nc3ccc4c(c3)OCCO4)ncc2C1 | 83.3* | -2.8
CN(C)c1ccc(C=C(C#N)S(=O)(=O)C(C)(C)C)c(F)c1C#N | x | -6.0
COc1ccc(-c2csc(Nc3ccccc3)[n+]2CC(O)c2ccc([N+](=O)[O-])cc2)cc1 (centres undefined) | 65.5* | 0.8
COc1ccc(OC)c(C=C2Oc3c(ccc4c3CN(Cc3ccncc3)CO4)C2=O)c1 | 15.6 | -4.6
O=C(NCc1nc2ccccc2n1CCCCOc1ccccc1Cl)c1ccco1 | 75.4* | -1.9
COc1cc(O)c(C(CCN2CCOCC2)c2ccc3c(c2)OCO3)c(OC)c1 (centres undefined) | 24.1 | -6.6
Cn1c(=O)[nH]c(=O)c2[nH]c(N3CCN(c4ccccc4)CC3)nc21 | -3.8 | 0.6
COc1cccc2c1NC(c1ccc(Br)cc1)C1CC=CC21 (centres undefined) | 58.0* | 5.3
CC[C@H]1C(c2cccc(C)c2)=NN(c2ccccc2)[C@@H]1CO | -8.8 | -8.2
COc1ccc(CNc2cccc(N(C)C)c2)cc1 | 96.3* | -3.3
CC(=O)c1cccc(NC(=O)CSc2ccc(C)cc2)c1 | -4.0 | -5.4
Cc1ccc(N2N=NC3C(=O)N(c4ccccc4)C(=O)C32)cc1F (centres undefined) | -8.8 | -1.4
O=C1C2C3c4ccccc4C(c4ccccc43)C2C(=O)N1CCc1c[nH]c2ccccc12 (centres undefined) | 100.3* | -89.3
COC(=O)C1CN(CCc2ccccc2)CCS(=O)(=O)N1Cc1ccc(C(F)(F)F)cc1 (centres undefined) | 76.7* | -1.0
Cc1ccc(S(=O)(=O)Nc2ccc3oc4ccccc4c3c2)cc1[N+](=O)[O-] | 97.0* | -2.4
COc1cc(C(=O)N2N=C(c3ccccc3)CC2c2ccc(N(C)C)cc2)cc(OC)c1OC (centres undefined) | 97.0* | -0.6
Cn1c(N2CCN(C(=O)NCCCc3ccccc3)CC2)nc2ccccc21 | -3.6 | -35.6
COC(=O)c1cnc2nc(C)ccc2c1Nc1ccc(C)cc1Cl | 46.7 | 8.5
COc1cc(CN2CCSCC2)cc(I)c1O | 5.7 | -2.3
Cc1ccc2nc(/C(C#N)=C/c3cccc(Br)c3)[nH]c2c1 | -21.2 | -1.6
COc1cc(C(C[N+](=O)[O-])c2c(C)[nH]c3ccccc23)ccc1O (centres undefined) | 61.0* | 1.4
O=C(c1cc2cn(C3CCCC3)cc2s1)N1CCN(C2CCCCC2)CC1 | 73.4* | 8.9
CCC(=O)N1CCCC(c2ccnc(Nc3ccc(C)cc3)n2)C1 (centres undefined) | 56.4* | -12.2
COCCN1CCC(N2CCCN(C(=O)c3ccc4ccccc4n3)CC2)C1=O (centres undefined) | 12.4 | 2.2
SMILES | mHTT-CaM PPI inh | Pf apPOL inh
O=[N+]([O-])c1ccc2oc3c(c2c1)CCCC3 | -4.1 | -3.0
CCOc1ccc(NC(=O)N2CCC3(CC2)c2cccn2-c2ccc(C)cc2N3CC)cc1 | 51.7* | -2.8
CCNc1cc(N2CCCC(CCC(=O)NCCC(C)C)C2)ncn1 (centres undefined) | 3.4 | -5.2
CCOC(=O)CC1(NC(=O)N2CCCC2c2ccc(OC)cc2)CCCCC1 (centres undefined) | -2.3 | -3.8
O=C(Cc1csc(NC(=O)c2cnccn2)n1)NCCOc1ccc(F)cc1 | -1.8 | -4.0
O=C(c1ccco1)N1CCCC2(C1)Nc1ccccc1NC2=NC1CCCC1 (centres undefined) | 78.5* | -1.0
CC(C)CNc1nnnc2c1sc1nc(N3CCOCC3)c3c(c12)CC(C)(C)OC3 | -4.0 | -3.9
CC1=CC(=O)C=C(C)C1=NOC(=O)/C=C/c1ccccc1 | 100.0* | -0.3
O=C(NCCCn1ccnc1)c1ccc(C(=O)NCCCn2ccnc2)cc1 | 0.3 | 0.0
COc1cc(OC)c(CNC2CCCC2)cc1Br | -2.8 | 1.9
COC(CNC(=O)c1ccc(N2CCCCCC2)c([N+](=O)[O-])c1)OC | 12.0 | -2.5
CN1CCc2cc(C(CNC(=O)c3ccccc3Br)N3CCOCC3)ccc21 (centres undefined) | 38.3 | -24.3
CC(=O)C1=C(C)NC(SCC(N)=O)=C(C#N)C1c1cccc([N+](=O)[O-])c1 (centres undefined) | 0.0 | -2.9
O=C(NCC1(CO)CC1)C(=O)NC1CCCC1 | -5.9 | 0.0
CSc1nnc2c(n1)OC(c1cc3c(cc1Cl)OCO3)N(C(C)=O)c1ccccc1-2 (centres undefined) | 78.0* | -13.1
Cc1ccc(-n2c(SCC(=O)NCc3ccco3)nc3n[nH]c(C)c3c2=N)cc1C | 49.0 | 1.7
CN(C)c1ccc(NC2=C(n3nnc4ccccc43)C(=O)c3ccccc3C2=O)cc1 | 51.0* | -8.7
CCCn1c(N2CCC(C(=O)N3CCCCC3)CC2)nc2ccccc21 | -1.4 | -7.3
CN(C)C(=O)c1cccc2c1NC(c1ccc(Cl)cc1Cl)C1CC=CC21 (centres undefined) | 4.0 | -3.5
